# Screens as filed in PubChem.
# HTT aggregate = reduces HttQ103-GFP aggregates in PC12 cells. PC12 HttQ103-GFP aggregates, Acumen cytometry, 40 h. Potency, µM (titrated, usually from 46.1 µM), actives largely listed as inhibitors. 220,000 compounds, 1.1% hits; also: nearly all actives have a fitted effect of over 60% in size
#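 Read-out: GFP aggregate count by laser scanning cytometer (488 nm excitation, 500-530 nm emission, 1–25 µm objects >6 SD above background). Cells: PC12, inducible HTTex1-Q103-GFP, 100 nM tebufenozide; compounds titrated.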
# Epigenetic derep = epigenetic control regulation, reporter derepression | 280,000 compounds, 0.2% hits | Potency, µM (highest dose often 53.9 µM), most hits filed as activators | murine LDR cells, GFP reporter derepression, 30 h | AID 1865; also: nearly all actives have a fitted effect of over 60% in size
#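 Murine LDR cells bearing a silenced CMV-driven GFP reporter were exposed to compound for 30 h at 37 C. After PBS washes, GFP-positive cells (20-120 um objects) counted by laser-scanning microplate cytometry.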
# HTT cytoprotect = cytoprotection in Huntington HTT-Q103 PC12 cell model | 230,000 compounds, 0.14% hits | PC12 HTT-Q103 induced, cytoprotection, ATP luminescence, 40 h | Potency, µM (doses to about 56.4 µM), most hits filed as activators; also: nearly all actives have a fitted effect of over 45% in size
#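 Rat PC12, Q103 Htt exon1-GFP fusion, ecdysone promoter; tebufenozide inducer 100 nM final; compound titration; qHTS, 1500 cells/well; ATPlite luminescent read.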
# PINK1 modulator = PINK1 expression modulation. Potency, µM (titrated, usually from 76.6 µM), most hits filed as activators. 410,000 compounds, 0.2% hits. PINK1 immunofluorescence, high-content cytometry, 24 h; active = well fitted activation curve with a large enough effect; inconclusive = small, poorly fitted or top-dose-only effect; cell line not stated here; also: nearly all actives have a fitted effect of over 65% in size
#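 PINK1 protein, normally rapidly degraded, was detected by immunofluorescence after 24 hour compound treatment of a stable cell line. Titration data (5 concentrations) came from laser-scanning cytometry, with CCCP-treated wells as controls.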
# Hits are given with their value; n = inactive; u = inconclusive; x = not tested or not shown; ! = repeats disagree; [ ] = another dose, or the depositor's remark. The full list was thinned out, with hits kept by preference. Unless noted, calls follow the shape of the dose curve; as a rule, active = well fitted curve in the direction sought with a large enough effect; inconclusive = small, poorly fitted or top-dose-only effect, or another doubt; inactive = no such curve, though single readings can be large; an effect the other way counts as inactive or inconclusive.
SMILES,HTT aggregate,Epigenetic derep,HTT cytoprotect,PINK1 modulator
CCOC(=O)CN1C(=O)C(CC)Oc2ccccc21 (centres undefined),n,n,n[0.074 µM],n
O=C(NC1CCCCC1)NC1CCCCC1,x,n,n,x
CCC(Oc1ccccc1)C(=O)Nc1nnc(C)s1 (centres undefined),n,n,n,n
Cc1cc(C)c(NC(=S)NCCCSC2CCCCC2)c(C)c1,11.2µM,n,n,n
N#C/C(=C(/O)c1ccc2c(c1)OCO2)c1nc2cc(C(F)(F)F)ccc2s1,x,x,x,14.1µM
COc1ccc2c(c1)Sc1ccccc1N2,7.9µM,n,n[10 µM],n
O=C(Cc1ccc(Cl)cc1)Nc1ncc([N+](=O)[O-])s1,u,n,n,u
CC(=O)N1CCc2cc(NC(=O)C3(C)CCN3Cc3ccc(C(C)C)cc3)ccc21 (centres undefined),x,x,x,n
COc1ccc(Cc2c(-c3ccc(C)cc3)nc3ccc(Cl)cn23)c(C)c1,x,x,x,32µM
CC1=CC(=C(c2ccc(N)cc2)c2ccc(N)cc2)C=CC1=N,7.94µM,x,n,15.8µM
O=c1[nH]cnc2sc3c(c12)CCCC3,13µM,n,n,n
Cc1ccccc1NC1=C/C(=N\S(=O)(=O)c2cccs2)c2ccccc2C1=O,1.4µM,n,n,n
O=[N+]([O-])c1ccc2[nH]c(O)c(N=Nc3ccc(F)cc3)c2c1,x,x,x,28.2µM
COc1ccccc1N=Nc1ccc(O)c2ncccc12,x,x,x,n
CC(C)(C)Cc1c(-c2cccc(Br)c2)nc2ccc(Br)cn12,x,x,x,n
CSc1nc2ccccc2n1Cc1c(Cl)cccc1Cl,11.2µM,n,n,n
CC(C)(C)Cc1c(-c2ccc(F)cc2)nc2ccc(Br)cn12,x,x,x,35.5µM
O=C(N/N=C/c1cc(Br)ccc1O)C(=O)Nc1ccccc1OC(F)(F)C(F)F,8.9µM,n,n,n
C=CCN1C(C(=O)c2ccccc2)=C(OC(=O)COc2ccccc2)c2ccccc2S1(=O)=O,13µM,n,n[10 µM],n
CC(C)(C)OC(=O)NCC(=O)Oc1cc2oc(=O)cc(-c3ccccc3)c2cc1Cl,4µM,n,n[10 µM],n
O=C(Cn1nnc2ccccc2c1=O)Nc1ccc2c(c1)CCC2,n[9.22 µM],n,n,x
Fc1ccc(Nc2ncnc3sc4c(c23)CCC4)cc1,u,n,n[10 µM],n
CCOc1ccc(NC(=O)CCS(=O)(=O)c2ccc3c(c2)CCCN3C(C)=O)cc1,n,n,u,n
COc1ccc(-n2c(SC3CCOC3=O)nc3ccccc3c2=O)cc1OC (centres undefined),n,n,n,10µM
CCc1cc(OCCCSc2nc(C)cc(=O)[nH]2)ccc1Cl,35µM,n,n,n
SMILES,HTT aggregate,Epigenetic derep,HTT cytoprotect,PINK1 modulator
COC(=O)c1sccc1NC(=O)c1ccc(C)o1,n,n,n,n
Cc1ccc(NC(=O)CSc2nc(-c3ccco3)cc(C(F)(F)F)n2)c(C)c1,x,n,x,n
CN1C=CC2=C(C#N)C(N)C(C#N)(C#N)[C@H](c3ccccc3)[C@H]2C1 (some centres undefined),n,n,n[1.9 µM],12.6µM
CCN1CC=C2C(C#N)=C(N)C(C#N)(C#N)[C@H](c3cccc(OC)c3OC)[C@H]2C1,n,n,n[10 µM],u
O=[N+]([O-])c1ccccc1N=Nc1c(O)[nH]c2ccc(S(=O)(=O)O)cc12,x,x,n[10 µM],x
O=C1NCCCc2c1oc1ccc(O)cc21,22µM,n,n,n
CSCCC(NS(=O)(=O)c1ccc(Cl)cc1)C(=O)OCc1cccc(Cl)c1 (centres undefined),n,n,n[0.074 µM],n
CCN(CC)C(=O)c1sc(NC(=O)c2ccc(OC)c([N+](=O)[O-])c2)c(C#N)c1C,n,n,n[10 µM],x
Cc1ccc(OCC(=O)NNC(=S)NC(=O)C(C)(C)C)c(Br)c1,11.2µM,n,x,n
COC(=O)C1=COC(C)C2CN3CCc4c([nH]c5ccccc45)C3CC12 (centres undefined),11µM,n,n,n
O=C(C=Cc1ccccc1)c1ccc([N+](=O)[O-])cc1,x,x,x,n
COc1ccc(Nc2nc3ccccc3nc2NS(=O)(=O)c2cccs2)cc1,22µM,n,n,n
C=CCn1c(CNc2ccccc2)nnc1SCC(=O)N/N=C/c1ccccc1O,18µM,n,n,n
COc1ccccc1OC(C)C(=O)Nc1ccc(-c2nc3ccccc3s2)cc1 (centres undefined),x,35.5µM,x,n
COc1cc(OC)c(NC(=O)[C@@H]2CCC(=O)N2C2OC(=O)c3c2ccc(OC)c3OC)cc1Cl (some centres undefined),x,x,x,n
CC(C)CC(NS(=O)(=O)c1ccc2c(c1)oc(=O)n2C)C(=O)NCCc1ccc(Cl)cc1 (centres undefined),x,n,x,n
O=[N+]([O-])c1ccc(N=Nc2ccc(O)cc2O)cc1,1.3µM,n,n,u
O=c1c(O)c(-c2cccs2)oc2ccccc12,11.2µM,n,n[10 µM],n
O=C(c1ccc(C23CC4CC(CC(C4)C2)C3)o1)N1CCOCC1,5.6µM,n,n,n
Cn1c(C(N)=O)cnc1Sc1ncc(C(F)(F)F)cc1Cl,n,n,u,n
CCC(=O)/C=C1/Sc2ccccc2N1CC,7.1µM,n,n[10 µM],n
CC(=O)N1CCN(S(=O)(=O)c2ccc3c(c2)CCC(=O)N3)CC1,x,x,x,n
C=CCc1cccc(/C=N/NC(=O)CNc2ccccc2OC)c1O,20µM,n,n,n
C/C(Cn1nnc2ccccc21)=N/OC(=O)c1c(F)cccc1F,n,n,n,n
COCCNc1ncnc2c1cnn2-c1ccc(Cl)cc1,x,n,x,n
SMILES,HTT aggregate,Epigenetic derep,HTT cytoprotect,PINK1 modulator
N#Cc1c(C(F)(F)F)cc(-c2ccccc2)nc1SCC(=O)Nc1sc2c(c1C#N)CCC2,n,n,u,12.6µM
O=c1[nH]cnc2sc3c(c12)CCCCC3,n,n,n,n
CCN1C(=S)SC(=O)C1=C1C=C(C)N(CCOC)C(C)=C1,n,n,n,x
O=C1/C(=C/c2ccc(N3CCCC3)cc2)NC(=S)N1C1CC1,n,17.8µM,n,u
Cc1ccc2nc(Cl)c3nnnn3c2c1,3.55µM,n,n[10 µM],n
COc1ccc(CNC(=O)COC(=O)Cc2ccc(Cl)cc2Cl)cc1,0.56µM,n,n[1.9 µM],n
CC(=O)[C@]1(O)Cc2c(O)c3c(c(O)c2[C@@H](O[C@H]2C[C@H](N)[C@H](O)[C@H](C)O2)C1)C(=O)c1c(O)cccc1C3=O,0.631µM,u,n,x
N/C(=N\OC(=O)C(c1ccccc1)c1ccccc1)c1cccnc1,0.71µM,n,n,n
CCn1cc(C(=O)N(C)c2ccc(OC)cc2OC)c2cc(OC)c(OC)cc2c1=O,x,x,x,n
CCn1c(-c2ccc(N(C)C)cc2)nc2ccccc21,10µM,n,n,n
O=C(NNC(=S)Nc1ccc(F)cc1)c1cccc([N+](=O)[O-])c1,n[9.22 µM],n,n[10 µM],n
CCn1cc(C(=O)O)c(=O)c2cc(F)c(N3CCN(C(=S)NC(=O)c4ccc(F)cc4)CC3)cc21,n[9.22 µM],n,n[10 µM],n
CC(=O)Nc1ncc([N+](=O)[O-])s1,n,x,n,x
